An excerpt weighted towards active compounds, which were near 11% of everything screened.
NIH3T3 tox = cytotoxic compounds in NIH 3T3 cells; NIH 3T3 viability, CellTiter-Glo ATP luminescence, 48-72 h; Potency, µM (titrated, usually from 96.7 µM), for the others: at the top dose activity change, negative = cytotoxicity, hits mostly inhibitors; 4.3% of 94,000 active; AID 1345082; also: nearly all actives have a fitted effect of over 55% in size
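First NIH 3T3 cells are plated at 400 cells/well; next compound is pinned in; then plates incubate 48 or 72 hr at 37 °C; finally CellTiter-Glo is added and luminescence read after 10 min.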
hNpr1 antagonist = blocks ANP-stimulated signaling of human Npr1 receptor; P16066; HEK293 hNpr1 GloSensor cGMP, ANP-stimulated luminescence; Potency, µM (series often up to 46.3 µM), for inactives: at the highest dose activity change, negative = inhibition, most hits filed as inhibitors; 1.6% of 76,000 active; calls by dose curve; also: nearly all actives have a fitted effect of over 60% in size
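HEK293 cells stably expressing human Npr1 and cGMP GloSensor pGS-40F, loaded 2 h with 2% GloSensor reagent, given compound 30 min at room temperature. Luminescence read before and 20 min after 0.1 nM hNppA.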
FLuc inh = blocks purified firefly luciferase enzyme activity | P08659 | purified P. pyralis luciferase, luminescence, biochemical | Potency, µM (top dose mostly 115 µM), actives largely listed as inhibitors | 2.5% of 76,000 active | AID 1347043; also: nearly all actives have a fitted effect of over 65% in size
Target sequence (P08659 whole entry, looked up): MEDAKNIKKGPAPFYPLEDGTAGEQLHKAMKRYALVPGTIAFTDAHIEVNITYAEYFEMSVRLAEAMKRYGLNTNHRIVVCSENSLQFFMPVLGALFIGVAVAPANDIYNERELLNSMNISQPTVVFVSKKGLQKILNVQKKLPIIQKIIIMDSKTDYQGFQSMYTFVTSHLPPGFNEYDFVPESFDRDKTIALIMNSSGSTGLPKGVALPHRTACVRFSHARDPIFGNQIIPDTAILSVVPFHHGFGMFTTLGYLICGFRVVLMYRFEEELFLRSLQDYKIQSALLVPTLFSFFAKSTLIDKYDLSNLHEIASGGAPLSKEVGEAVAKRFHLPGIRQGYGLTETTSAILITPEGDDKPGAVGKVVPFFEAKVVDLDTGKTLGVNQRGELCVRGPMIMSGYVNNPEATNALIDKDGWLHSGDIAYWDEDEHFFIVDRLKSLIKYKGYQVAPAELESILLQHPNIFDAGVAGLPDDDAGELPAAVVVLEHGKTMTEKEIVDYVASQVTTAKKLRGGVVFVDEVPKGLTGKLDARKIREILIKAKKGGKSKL
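Luminescence read by CCD imaging after purified firefly luciferase (10nM final) was added to substrate buffer holding 10uM D-luciferin and 10uM ATP, pH 7.5, pre-dosed with compound.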
HEK293 tox = kills HEK 293 cells | Potency, µM (top dose mostly 115 µM), without a hit: top-dose activity change, negative = cytotoxicity, actives largely listed as inhibitors | HEK 293 viability, ATP luminescence (CellTiter-Glo), 48-72 h | 6.6% of 94,000 active; also: nearly all actives have a fitted effect of over 60% in size
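250 HEK 293 cells/well; compound by pintool; incubated 48 or 72 hr at 37 degree Celsius; CellTiter-Glo added, 10 min RT, luminescence imaged.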
An asterisk follows results filed as active; i = inactive; ? = inconclusive; . = not tested or not shown; [ ] = remark or other dose. Unless noted, calls follow the shape of the dose curve; as a rule, active = well fitted curve in the direction sought with a large enough effect; inconclusive = small, poorly fitted or top-dose-only effect, or another doubt; inactive = no such curve, though single readings can be large; an effect the other way counts as inactive or inconclusive. % is scaled to controls: 0 for no effect and ±100 for the full control effect; potency is read from the fitted curve at half-maximal effect.

SMILES | NIH3T3 tox | hNpr1 antagonist | FLuc inh | HEK293 tox
COc1ccc(Nc2ccnc(N3CCCC(C(=O)NCCCc4ccccc4)C3)n2)cc1 (stereo not drawn) | ? | . | . | 22µM*
Cc1ccsc1C(=O)NC1CCCN(c2cc(-c3ccc(F)cc3)[nH]n2)C1 (stereo not drawn) | ? | -29% | ? | ?
COc1ccc(CN2Cc3[nH]cnc3C[C@H]2c2nc(-c3ccncc3)no2)cc1 | ? | -26%[70.6 µM] | i | ?
CSc1ccc(-c2cccc(C(=O)NCCNC(=O)c3ccccc3F)c2)cc1 | -39% | . | . | ?
COc1ccccc1-c1[nH]nc2ncc(-c3ccccc3F)nc12 | 35µM* | -24%[70.6 µM] | i | ?
CCN1C(=O)CCC2(C(=O)NCCN(C)C3CCCCC3)CCCC=C12 (stereo not drawn) | ? | -3% | i | 45µM*
COc1cccc(CN2CCc3c(cc(C(=O)N4CCN(CC(C)C)CC4)n3C)C2)c1 | ? | 2% | i | ?
O=C(NCC1CCCCC1)C1CN(c2ccnc3ccnn23)C1 | -27% | . | . | 25µM*
O=C1N(CCc2ccccc2)CCOC12CCN([S+](=O)([O-])c1cccnc1)CC2 | 25µM* | 6%[70.6 µM] | i | -23%[172 µM]
COc1ccc2cc(C3CN(C(=O)c4cccn4C)CCO3)ccc2c1 (stereo not drawn) | 40µM* | 16µM* | 4.5µM* | ?
O=C1CC2(CCN(C(=O)c3ccccc3)CC2)Oc2ccccc21 | ? | 2%[70.6 µM] | i | ?
COc1cc(Cl)ccc1C(=O)N1CCC2(CC1)NC(=O)N(c1ccc(F)cc1)N2 | ? | -20% | i | 13µM*
CC1(COc2ccccc2)COc2ccc(C(=O)NCc3cccs3)cc2N1 (stereo not drawn) | ? | -11%[70.6 µM] | i | 112µM*
COc1ccc(CCC(=O)N2c3ccccc3CC2c2nc(C3CC3)no2)cc1 (stereo not drawn) | ? | -16% | i | ?
Cc1ccc([S+](=O)([O-])N2CCc3nc(-c4ccc(Cl)cc4)nc(-c4ccccc4)c3C2)cc1 | -13% | -2% | 28µM* | ?
CN(C)[S+](=O)([O-])c1ccc2c(c1)OCCN(Cc1ccc(F)cc1F)C2 | ? | ? | i | ?
CCOC(=O)C1CCCN(C(=O)Cc2ccc(N(Cc3ccc(C)cc3)C(=O)c3ccco3)cc2)C1 (stereo not drawn) | ? | -22% | i | ?
N#Cc1ccccc1CN1CCC([C@@H]2CNC[C@H]2CO)CC1 | -20% | 9% | i | -12%
COc1ccc2[nH]c3c(c2c1)CCNC31CCN(C(=O)c2ccc(OC)nc2OC)CC1 | -28% | 3% | i | 11µM*
CN(Cc1ccc(-c2ccccc2)cc1)C(=O)c1ccc(F)cc1 | ? | -9%[70.6 µM] | i | 71µM*
O=C(NCC1CCCCCC1)C1CCCN(c2nccc(Nc3ccccc3F)n2)C1 (stereo not drawn) | ? | . | . | 28µM*
COc1ccc2nc([C@H]3CCN(Cc4cccc(OC(F)(F)F)c4)C3)[nH]c2c1 | 89µM* | ? | ? | 100µM*
Cc1ccc(-n2c(C3CCN(C(=O)c4ccc(C#N)cc4)CC3)n[nH]c2=O)cc1 | 35µM* | 8% | i | -12%
Cc1ccc(-c2cc3c(=O)n(CCNC(=O)c4ccc[nH]c4=O)ccn3n2)cc1C | -17% | -14% | 7.9µM* | -7%
O=S1(=O)NC2(CCCN(Cc3ccc(Cl)cc3)C2)COc2ccccc21 (stereo not drawn) | 45µM* | . | . | ?
SMILES | NIH3T3 tox | hNpr1 antagonist | FLuc inh | HEK293 tox
COc1ccc2cc(C3CN(c4ncnc(C)c4C)CCO3)ccc2c1 (stereo not drawn) | ? | 2.5µM* | ? | ?
O=C(NCCc1ccccn1)[C@@H]1CCCN1c1ccnc2ccnn12 | ? | . | . | -2%
CN(Cc1ccccc1)Cc1cc(C[C@@H]2C[C@H](NC(=O)C3CCC3)C2(C)C)no1 | ? | ? | i | 35µM*
Cc1cccc(OCC(=O)NCCn2ccn3nc(-c4ccc(C)cc4C)cc3c2=O)c1 | ? | -23% | ? | ?
Cc1cc(C)cc(-c2ccc(CN3CCCC(NC(=O)N(C)C)C3)cc2)c1 (stereo not drawn) | ? | . | . | 32µM*
CCCC(=O)Nc1cc(-c2ccccn2)nn1-c1ccccc1 | -14%[138 µM] | . | . | -3%[172 µM]
COc1ccc(CC(=O)Nc2cnc(-c3ccc(C)cc3)nc2)cc1 | -7% | -1% | ? | -11%
Cc1noc(C)c1-c1cc2cc(CO)oc2c(NCc2cccc(F)c2)n1 | 25µM* | -16%[70.6 µM] | i | ?
C[C@@H]1C(=O)O[C@H]2[C@H]1CC[C@@]1(C)Cc3sc(NC(=O)CC(C)(C)C)nc3[C@@H](C)[C@H]21 | ? | -21%[70.6 µM] | 20µM* | 32µM*
CCN(CC)C(=O)CCc1c(C)nn(-c2ccccc2)c1Oc1ccc(F)cc1F | ? | -23% | i | ?
CSc1ccc(-c2cccc(CN3CCC(NC(=O)Nc4ccccc4F)CC3)c2)cc1 | 13µM* | . | . | 18µM*
O=C(COc1ccccc1)N1CCCN(c2cc(-c3ccc(Cl)cc3)[nH]n2)CC1 | ? | -16% | i | ?
O=[S+]([O-])(NC1CCN(Cc2ccc(-c3ccsc3)cc2)C1)c1cccc(C(F)(F)F)c1 (stereo not drawn) | 16µM* | . | . | 28µM*
CCN1CCC(CCNC(=O)CCC[C@H]2NC[C@@H]3CC2CN(Cc2ccccc2)C3)CC1 | i | -3% | i | 14%
Cc1noc(C)c1-c1cc2cc(C(C)C)oc2c(N2CCN(C)CC2)n1 | ? | -1%[70.6 µM] | i | ?
OC(c1ccccc1)c1cn(C2CCN(Cc3cnc4ccccc4c3)CC2)nn1 (stereo not drawn) | ? | 0% | i | -25%
COc1cccc(C(=O)N2CCc3[nH]nc(C(=O)NCCCc4ccccc4)c3C2)c1 | 32µM* | -29% | i | ?
CC1(C)[C@H]2CC[C@@H](CNC(=O)c3ccc4c(c3)OCO4)[C@@H]1C2 | ? | -23%[70.6 µM] | i | ?
COc1ccc(-c2cccc(C(=O)NCC3CC3)c2)nn1 | ? | . | . | -17%[172 µM]
Cc1ccc(OCCC2CCN(C(=O)c3cc(CN4CCOCC4)on3)C2)cc1 (stereo not drawn) | -17% | ? | i | 79µM*
O=C(NCC1CCN(c2cc(-c3ccc(F)cc3)[nH]n2)CC1)c1cc(C2CC2)[nH]n1 | ? | -27% | ? | ?

Screens from PubChem BioAssay.
